PubChem BioAssay AID371 (SRMLSC, 2006)
Among all 3,300 compounds or so, about 280 (8.5%) were called active.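 Rule for the calls: active = mean growth inhibition over the two runs of 50% or more; inactive = mean growth inhibition under 50%.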 The full list was thinned out, with actives kept by preference.

Experiment: A549 NSCLC cell proliferation inhibitors – ATP luminescence, human non-small cell lung line, primary screen (AID 371);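 note: compound exposure lasted 72 h before the ATP read; 0% = untreated cell signal and 100% = no luminescence left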
Conditions: at 10 µM, active compounds read high

Growth inhibition, inactive:
Clc1ccc(-n2ncc3c(NCc4ccccn4)ncnc32)cc1 12.7%
CCOC(=O)CC(=O)CSc1nc(N)c(C#N)c(-c2ccc(Cl)cc2)c1C#N 5.46%
CSc1nc(N)nc(SCC(=O)CC(=O)OC(C)C)c1C#N 7.59%
N#Cc1nc(COc2ccc(Br)cc2)oc1N1CCCC1 31.8%
Cc1ccc(S(=O)(=O)c2cc3c(=O)n4cccc(C)c4nc3n(CC3CCCO3)c2=N)cc1 (stereo not drawn) 7.96%
CCC(=O)Nc1nc2ccccc2n1CCN(C)C 4.62%
COC(=O)CNC(=O)c1c(C)cc(=O)oc1C 0.81%
CCCN(CCC)C(=O)CC(c1ccc(F)cc1)c1ccco1 (stereo not drawn) 38.5%
N#C/C(C(=O)N1CCOCC1)=C1/SC(Cc2ccccc2)C(=O)N1c1ccccc1 (stereo not drawn) 0%
CC(=O)N=C(N)Sc1nc2ccccc2[nH]1 6.73%
O=C(c1ccc(F)cc1)C1CCN(CCn2c(=O)[nH]c3ccccc3c2=O)CC1 8.97%
CCOC(=O)c1[nH]c2cc3c(cc2c1NC(=O)CN1CCc2ccccc2C1)OCO3 12.5%
CCN(CC)CCCN1C(=O)C(=O)/C(=C(/O)c2ccccc2)C1c1cc(OC)ccc1OC (stereo not drawn) 6.35%
CCOC(=O)CSC1=C(C#N)C(c2ccc(C)cc2)C(C(=O)OC)C(=O)N1 (stereo not drawn) 8.41%
O/N=C1\CCc2cc(Cl)ccc21 -5.2%
CCOC(=O)CSC1=C(C#N)C(c2ccc3c(c2)OCO3)CC(=O)N1 (stereo not drawn) 49.8%
c1coc(CNc2ncnc3ccccc23)c1 23.6%
Cn1c(=O)c2c(nc(Oc3ccc4c(c3)OCO4)n2Cc2ccc(Br)cc2)n(C)c1=O 38%
Cc1ccc(OCC(=O)N2CCC(N3CCCCCC3)CC2)cc1 0.02%
CC(=O)N1CCN(c2nc(CC(C)C)c3c(c2C#N)CCC3)CC1 22.1%
O=C1CC(c2ccco2)CC(O)=C1C=NCCN1CCN(C2CC(=O)N(c3ccccc3)C2=O)CC1 (stereo not drawn) 11.7%
O=c1c2ccccc2ncn1Cc1ccco1 1.72%
CCOC(=O)c1cc2c(=O)n3cccc(C)c3nc2n(Cc2cccnc2)c1=N 1.61%
CC1(C)C2CCC1(C)C(NC(=O)CCN1CCCCC1)C2 (stereo not drawn) 7.81%
Cc1ccc(S(=O)(=O)c2cc3c(=O)n4ccccc4nc3n(C)c2=N)cc1 -2.02%
CCCc1nnc(NC(=O)Nc2ccccc2OC)s1 17.3%
CCOC(=O)CSC1=C(C#N)C(c2ccc(OC)cc2)C2=C(CC(C)(C)CC2=O)N1 (stereo not drawn) 9.46%
CN1CCN(CCCN2c3ccccc3Sc3ccc(Cl)cc32)CC1 0.16%
O=C(C1=C(O)C(=O)N(CCCN2CCOCC2)C1c1ccccn1)c1cccs1 (stereo not drawn) 1.45%
CCCCOc1ccc(C(=O)NCC(=O)NCC(=O)OCC)cc1 40.7%
CN(C)c1ccc(C2C3C(=O)N(c4ccc(C(=O)O)cc4)C(=O)C3ON2c2ccccc2)cc1 (stereo not drawn) 4.19%
CCc1ccc(NC(=O)CSC2=C(C#N)C(c3ccco3)C3=C(CCCC3=O)N2)cc1 (stereo not drawn) 44.8%
COc1ccc(CCn2c(=N)c(C(=O)NCc3ccco3)cc3c(=O)n4ccccc4nc32)cc1OC 48.2%
CCOC(=O)c1c(C)n(C)c2ccc(OC)c(NC(=O)CN3CCN(Cc4ccccc4)CC3)c12 12.1%
Nc1nonc1-c1noc(-c2ccccc2)n1 8.32%
COC(=O)CSc1nc(-c2cccs2)ccc1C#N 14.7%
COC(=O)c1ccccc1NC(=O)C1COc2ccccc2O1 (stereo not drawn) 11.9%
C/C(=N\O)C1(C)N(O)C(C)(C)C(c2ccco2)=[N+]1[O-] (stereo not drawn) 2.56%
COc1cccc(Cn2c(NCc3ccccn3)nc3c2c(=O)n(C)c(=O)n3C)c1 23.9%
NS(=O)(=O)c1ccc(C(=O)O)cc1 -6.06%
CCOC(=O)c1c(NC(=O)CCN2CCOCC2)sc2c1CC(C)(C)OC2 5.84%
CN(C)[C@@H]1C(=O)C(C(N)=O)=C(O)[C@@]2(O)C(=O)C3=C(O)c4c(O)ccc(Cl)c4[C@@H](O)[C@H]3C[C@@H]12 45.2%
COCCNc1nc2c(c(=O)n(C)c(=O)n2C)n1Cc1cccc(C(F)(F)F)c1 36.4%
Cc1ccc2cc(CNC(C)(C)C)c(=O)[nH]c2c1 -14.5%
O=C(Nc1ccc2c(c1)OCO2)c1cc2n(n1)C(C(F)(F)F)CC(c1ccccc1)N2 (stereo not drawn) 10.4%
Cc1nc(SCC(=O)Nc2ccc3c(c2)OCO3)c(C#N)c2c1CCCC2 18.5%
CC(C)Cn1cnc2c(c1=O)c1nc3ccccc3nc1n2Cc1ccc2c(c1)OCO2 12.6%
COC(=O)c1cc(Br)c(=O)n(-c2cc(C)on2)c1 5.44%
O=C(O)CCCCCN1C(=O)CCC1=O -0.47%
C[C@]12CC[C@@H]3c4ccc(OS(=O)(=O)O)cc4CC[C@H]3[C@@H]1CCC2=O -4%
CN=c1sc2ccccc2n1CC(O)COCc1ccco1 (stereo not drawn) -6.68%
CC(C)OCCCNc1ncnc2c1cnn2-c1ccccc1 35.1%
COc1ccccc1-c1nnc2sc(C3CCCCC3)nn12 24.4%
COc1ccc(-n2c(SCC(N)=O)nc3sc4c(c3c2=O)CCN(C)C4)cc1 8.23%
COc1ccc(OC)c(C2C(C(=O)c3ccco3)=C(O)C(=O)N2CCCN2CCOCC2)c1 (stereo not drawn) 4.05%
CCOC(=O)CSc1nc(N2CCOCC2)c2c(c1C#N)CC(C)(C)N(C)C2 13.9%
CN(C)CCN(Cc1ccccc1)c1ccccn1 0.66%
C=C(C)CSc1nnc2n(C)c(=O)c3c4c(sc3n12)CCC4 20.2%
COc1ccccc1C(=O)N1CCN(Cc2ccc3c(c2)OCO3)CC1 8.7%
CCOC(=O)C1/C(=N\O)CC(C)(O)C(C(=O)OCC)C1c1ccc(OC)c(OC)c1 (stereo not drawn) 2.33%
CC1(C)Cc2c(sc3nc(SCC(=O)NCc4ccco4)n(-c4ccccc4)c(=O)c23)CS1 22.8%
CCOC(=O)CSc1nc(N)c2c3c(sc2n1)CCCC3 -5.16%
C=CCn1c(=O)c(C(=O)NCCN(CC)CC)c(O)c2ccccc21 13.9%
CCOC(=O)c1[nH]c2ccc(Br)cc2c1NC(=O)CNC 15.7%
CC1CCc2cc(F)cc3c(O)c(C(=O)NCc4ccco4)c(=O)n1c23 (stereo not drawn) 46.7%
O=C(Nc1ccc2c(c1)OCCO2)c1ccc(Br)o1 19.2%
CC(O)CNc1nc2c(c(=O)n(C)c(=O)n2C)n1Cc1cccc(C(F)(F)F)c1 (stereo not drawn) 22.2%
COc1ccccc1C1C(C#N)=C(N)Oc2cc(C)n(Cc3ccccn3)c(=O)c21 (stereo not drawn) -10.3%
CCSc1nnc(N(CCC#N)CCC#N)s1 4.31%
N#Cc1nc(COc2ccccc2F)oc1NCCCn1ccnc1 5.01%
COc1ccc2[nH]cc(C(=O)CN(C)CCc3ccc(OC)c(OC)c3)c2c1 15.3%
CCOC(=O)C1=C(N)N2C(=O)CSC2=C(C(=O)OC)C1 -0.01%
N#CC1=C(N)N(c2ccccc2)C(c2ccccc2)C1(C#N)C#N (stereo not drawn) 21.4%

Growth inhibition, active:
CCOC(=O)N1CCC(=C2c3ccc(Cl)cc3CCc3cccnc32)CC1 65.8%
CCCSc1ccc2nc(NC(=O)OC)[nH]c2c1 53.2%
CC(C)(C)c1ccc(C(O)CCCN2CCC(C(O)(c3ccccc3)c3ccccc3)CC2)cc1 (stereo not drawn) 95.9%
CCN1CCc2c(C#N)c(NCc3ccccc3)nc(N(CC)CC)c2C1 67.3%
Cc1cccc(C)c1NC(=O)CSCC(=O)c1ccc(O)c(O)c1 76.2%
CCN(CC)c1ccc(C2Nc3cccc4cccc(c34)N2)c(O)c1 77.5%
COc1cccc(/C=C2/CN(C)CC3=C2OC(N)=C(C#N)C3c2cccc(OC)c2)c1 (stereo not drawn) 67.5%
COc1cccc(NC(=O)CSC2=C(C#N)C(c3ccco3)C3=C(CCCC3=O)N2)c1 (stereo not drawn) 60.1%
CC(=Nc1cccc(O)c1)c1sc2ccccc2c1O 71.6%
O=c1c(-c2ccc3c(c2)OCCO3)c(C(F)(F)F)oc2cc(O)cc(O)c12 71.1%
OCCN1CCN(CCCN2c3ccccc3Sc3ccc(C(F)(F)F)cc32)CC1 92.3%
OCCN1CCN(CCCN2c3ccccc3Sc3ccc(Cl)cc32)CC1 90.6%
CCOC(=O)c1ccc(N=Cc2nc(-c3ccccc3)oc2OC(C)=O)cc1 55.3%
COc1cc2c(cc1OC)C1(CCCC1)C(N)=C2C#N 54.9%
CO[C@H]1C[C@@H]2CC[C@@H](C)[C@@](O)(O2)C(=O)C(=O)N2CCCC[C@H]2C(=O)O[C@H]([C@H](C)C[C@@H]2CC[C@@H](O)[C@H](OC)C2)CC(=O)[C@H](C)C=C(C)[C@@H](O)[C@@H](OC)C(=O)[C@H](C)C[C@H](C)C=CC=CC=C1C 65.2%
O=C(NC1CCCCC1)N1CCSC1=Nc1ccccc1 83.3%
N#CC1=C(N)NC(SCc2ccc(F)cc2)=C(C#N)C12CCCCC2 84.3%
CCOc1ccc(S(=O)(=O)NC(C)(C)C)cc1-c1nc2c(C(C)(C)C)nn(C)c2c(=O)[nH]1 62.9%
COc1ccc2[nH]c3c(N4CCN(Cc5ccc6c(c5)OCO6)CC4)ncnc3c2c1 76.3%
CCC(=O)Nc1nc2ccccc2n1Cc1ccccc1C 64.4%
